Several values for one entry are separate records, joined by “and”; a condition that tells them apart may be missing. Equal entries are not always repeated. The whole screen tested about 380,000 compounds, of which about 1,300 (0.34%) were called active.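 Rule for the calls: active = drop in luminescence signal, shown as inhibition above about 50% in the replicate tests (limit read from the data, passing the limit was not always enough); inconclusive = probably only some replicates passing the limit; inactive = the rest.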 The entries come from a sample that favours actives as a whole. Where a structure was tested more than once in an assay, its records may differ in their call.
tested on: Drosophila bursicon receptor LGR2 (rickets); assay: LGR2 cAMP reporter signal reduction – cell-based, HEK293, CRE-luciferase reporter, bursicon stimulation, primary screen (AID 720647); settings: bursicon-stimulated, 4 h, at 9.99 µM, stronger effect = higher value;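 note: agonist challenge used bursicon conditioned medium at about half maximal strength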

Compound | inhibition
C[C@@H]1CN([C@@H](C)CO)C(=O)c2cc(-c3ccc(F)cc3)cnc2O[C@H]1CN(C)C(=O)c1ccncc1 | 1.63% (inactive)
O=[N+]([O-])c1ccc(NS(=O)(=O)c2ccccc2)c(Cl)c1 | -13% (inactive)
C[C@H]1CN([C@@H](C)CO)C(=O)c2cc(NC(=O)Cn3cnnn3)ccc2O[C@H]1CN(C)C(=O)NC1CCCCC1 | -0.859% (inactive)
COc1cc(Cl)c(C)cc1NC(=O)COC(=O)c1cc(SC)ccc1Cl | 7.1% (inactive)
CC(C)NC(=O)Nc1ccc2c(c1)CC(=O)N([C@H](C)CO)C[C@@H](C)[C@@H](CN(C)C(=O)Nc1ccc3c(c1)OCO3)O2 | -3.26% (inactive)
CCS(=O)(=O)N1CC2(C1)CN(S(=O)(=O)c1ccccc1)[C@H](CO)c1c2c2ccc(OC)cc2n1C | -11.1% (inactive)
O=C1CN(Cc2ccccc2)C[C@H]2[C@H](c3ccc(-c4ccccc4)cc3)[C@@H](CO)N12 | -6.09% (inactive)
Cc1ccc(-c2cn3cc([N+](=O)[O-])ccc3n2)cc1 | 67.1% (active)
COCCNC(=O)C[C@H]1CC[C@H]2[C@H](COc3ccc(NC(=O)C4CCOCC4)cc3C(=O)N2C)O1 | -14% (inactive)
Cn1cnc(S(=O)(=O)N2C[C@@H]3N[C@H](C2)C3c2ccc(/C=C/c3ccccc3)cc2)c1 (some centres not stated) | 7.15% (inactive) and -2.81% (inactive)
COc1cccc(CNCc2ccc3c(c2)OCO3)c1 | -10.4% (inactive)
Cc1nc(N2[C@H](CO)[C@H](c3ccccc3)[C@H]2CNCC2CCCCC2)sc1C | -6.28% (inactive)
CC12CCC(=O)C=C1CCC1C2C(O)CC2(C)C1CCC2(O)C(O)CO (configuration not stated) | -20.1% (inactive)
O=C(NCc1ccco1)/C(=C\c1cccc([N+](=O)[O-])c1)NC(=O)c1ccco1 | 21.6% (inactive)
Nc1nc2c(Br)ccc(Br)c2cc1C(=O)NCCc1ccccc1 | -7.19% (inactive)
CCS(=O)(=O)N1CC2(CN(Cc3ccccc3)[C@@H](CO)c3c2c2ccc(OC)cc2n3C)C1 | -9.3% (inactive)
COc1ccc(S(=O)(=O)N(C)C[C@@H]2OCCCC[C@@H](C)Oc3ccc(N(C)C)cc3C(=O)N([C@@H](C)CO)C[C@@H]2C)cc1 | -3.31% (inactive)
COc1ccc(-c2cn(CC[C@@H]3CC[C@@H](NC(=O)CCN4CCCCC4)[C@@H](CO)O3)nn2)cc1 | -11.8% (inactive)
CN1c2ccc(Br)cc2[C@@H]2[C@@H](CCN2C(=O)C2CCCC2)[C@H]1CO | 1.06% (inactive)
Cc1noc(C)c1NC(=O)N(C)C[C@H]1Oc2ccc(NS(=O)(=O)c3ccc(F)cc3)cc2C(=O)N([C@@H](C)CO)C[C@H]1C | -0.097% (inactive)
C[C@@H]1CCCCO[C@H](CN(C)C(=O)NC2CCCCC2)[C@@H](C)CN([C@H](C)CO)C(=O)c2cc(NS(=O)(=O)c3ccc(F)cc3)ccc2O1 | -5.15% (inactive)
CCCNC(=O)C[C@@H]1CC[C@H]2[C@H](COc3ccc(NC(=O)c4ccc(Cl)cc4)cc3C(=O)N2C)O1 | -13.7% (inactive)
CCCC(=O)N1CCC2(CC1)CN(C(=O)C1CCCCC1)[C@@H](CO)c1[nH]c3cc(OC)ccc3c12 | -2.6% (inactive)
O=C(c1ccc(F)cc1)N1CC2(C1)[C@H](c1ccccc1)[C@@H](CO)N2Cc1ccccn1 | -5% (inactive)

Compound | inhibition
CCOC(=O)C(=Cc1ccccc1)C(=O)c1ccccc1 | 90.8% (active)
C[C@H]1CN([C@@H](C)CO)C(=O)c2cc(-c3ccncc3)cnc2O[C@H]1CN(C)C(=O)c1cccc(F)c1 | -3.95% (inactive)
C[C@@H]1CN([C@@H](C)CO)C(=O)c2cc(NC(=O)Cc3ccccc3)ccc2O[C@H]1CN(C)CC1CC1 | -1.21% (inactive)
COc1ccc2c3c(n(C)c2c1)[C@@H](CO)N(C(=O)Nc1ccc(F)cc1)CC31CN(C(=O)NC(C)C)C1 | -1.12% (inactive)
COc1cccc(C(NC(C)=O)c2nc(-c3ccccc3OC)cs2)c1 (configuration not stated) | -5.66% (inactive)
Cc1ccnc(N2C(=O)c3ccccc3C2Nc2ccc3c(c2)OCCO3)c1 (configuration not stated) | 66.5% (active)
COc1cncc(-c2cnc3sc(NCCc4ccccn4)nn23)c1 | 20.8% (inactive)
COC(=O)c1cc(NC2c3ccccc3C(=O)N2c2ccc(Cl)cn2)cc(C(=O)OC)c1 (configuration not stated) | -4.93% (inactive)
COc1ccc2c3c([nH]c2c1)[C@H](CO)N(Cc1ccccc1Cl)CC31CN(C(=O)C2CC2)C1 | 6.3% (inactive)
C[C@@H]1CCCCO[C@@H](CN(C)C)[C@@H](C)CN([C@H](C)CO)C(=O)c2cc(N(C)C)ccc2O1 | -6.42% (inactive)
C[C@@H]1CCCCO[C@H](CN(C)CC2CC2)[C@@H](C)CN([C@H](C)CO)C(=O)c2cc(NC(=O)Cc3ccccc3)ccc2O1 | 2.52% (inactive)
O=C1COc2ccc(C(=O)COC(=O)c3ccccc3Cl)cc2N1 | -31.2% (inactive)
Cc1ccc(S(=O)(=O)NCC[C@@H]2CC[C@@H](NC(=O)CCN3CCCCC3)[C@@H](CO)O2)cc1 | 3.54% (inactive)
C[C@H](CO)N1C[C@H](C)[C@H](CN(C)C(=O)Nc2ccc(F)cc2)Oc2ccc(NC(=O)Cc3cn(C)c4ccccc34)cc2CC1=O | 10.8% (inactive)
CCc1sc(N2[C@@H](C#N)[C@@H](c3ccccc3-c3ccccc3)[C@@H]2CO)nc1C | 0.259% (inactive)
COc1cccc(/C=N/Nc2cc(C)nc(-c3ccccc3O)n2)c1O | 90.5% (active)
Clc1ccc(-c2cc(C3CCNCC3)[nH]n2)c(Cl)c1 | 2.21% (inactive)
COc1cccc(/C=C/c2ccc3ccccc3n2)c1OC(C)=O | 84.6% (active)
COC(=O)Nc1ncc(CN2C(=O)c3ccccc3C2=O)s1 | -22.5% (inactive)
C[C@@H]1CN([C@H](C)CO)C(=O)c2cc(NC(=O)CCCCCC(=O)Nc3ccccc3N)ccc2O[C@H]1CN(C)Cc1ccncc1 | -8.39% (inactive)
CCCNC(=O)N1[C@H](C#N)[C@@H](c2ccccc2C2=CCCCC2)[C@@H]1CO | 8.2% (inactive)
O=c1oc2ccccc2cc1-c1cn(-c2ccccc2)c(=S)[nH]1 | 102% (active)
O=S(=O)(Nc1ccc(O)c2ccccc12)c1ccc(OC(F)(F)F)cc1 | 58.8% (active)
O=C1c2ccccc2C(Nc2ccc3c(c2)OCCO3)N1Cc1ccco1 (configuration not stated) | 0.038% (inactive)

Compound | inhibition
O=C(Nc1ccccc1Cl)/C(Cl)=C(\Cl)S(=O)c1ccccc1 (configuration not stated) | 98.9% (active)
COc1ccc(-c2ccccc2[C@H]2[C@@H](CO)N(C(=O)C3CCC3)[C@H]2C#N)cc1 | 3.46% (inactive)
O=C(NC1=CC(=O)c2ccccc2C1=O)c1ccccc1 | 61.4% (active)
O=C(CNCc1ccc(Cl)cc1)Nc1cccc(C(=O)O)c1 | 22.7% (inactive)
COCC(=O)N1[C@H](CNC(=O)c2ccccn2)[C@H](c2ccccc2)[C@@H]1CO | 0.589% (inactive)
COc1ccc(S(=O)(=O)N(C)C[C@@H]2Oc3c(NS(=O)(=O)c4ccccc4)cccc3C(=O)N([C@@H](C)CO)C[C@@H]2C)cc1 | -7.82% (inactive)
COc1ccc2c3c(n(C)c2c1)[C@H](CO)NCC31CCN(C(=O)Nc2ccccc2F)CC1 | -4.04% (inactive)
C[C@H]1CN([C@@H](C)CO)C(=O)c2cccc(NS(=O)(=O)c3ccccc3)c2O[C@@H]1CN(C)S(=O)(=O)c1cn(C)cn1 | 6.37% (inactive)
COc1cccc2cc(C(N)=O)/c(=N\NC(=O)c3ccccc3)oc12 | 72.2% (active)
COc1ccc(-c2ccc3c(c2)[C@@H]2[C@@H](CCN2S(=O)(=O)c2ccccc2F)[C@H](CO)N3)cc1 | -25.5% (inactive)
Cn1cnc(S(=O)(=O)N2C[C@@H]3N[C@H](C2)C3c2ccc(-c3ccccc3F)cc2)c1 (some centres not stated) | 53% (active) and -30.1% (inactive)
COc1cccc(C2SCC(=O)N2c2cccc(C)c2)c1OC (configuration not stated) | 7.83% (inactive)
Cc1nc(NC(=O)c2ccc3c(c2)OCCO3)ccc1Br | -47% (inactive)
COc1ccc(-c2onc3ccc(C(C)=O)cc23)cc1 | -9.6% (inactive)
CCOC(=O)C(=O)C1C(=O)Nc2ccccc21 (configuration not stated) | -14.6% (inactive)
C=CC[n+]1c(-c2ccc(C)cc2)csc1NNC(=O)Nc1ccccc1 | 6.29% (inactive)
Cc1nc(=O)c(-c2ccccc2)c(C)n1-c1ccc(Br)cc1 | 4.28% (inactive)
CCc1ccc2oc(-c3ccc(N)cc3)nc2c1 | 75.2% (active)
O=C(CSC(=S)N1CCOCC1)c1ccccc1 | 69.5% (active)
CC(C)CC#Cc1cnc2c(c1)C(=O)N([C@H](C)CO)C[C@H](C)[C@@H](CN(C)Cc1ccccc1C(=O)O)O2 | 9.07% (inactive)
CS(=O)(=O)N1[C@@H](C#N)[C@H](c2ccc(C#CC3CCCCC3)cc2)[C@@H]1CO | -5.08% (inactive)
C[C@H](CO)N1C[C@H](C)[C@@H](CN(C)Cc2ccccc2)OCCCC[C@H](C)Oc2ccc(NC(=O)Cc3ccccc3)cc2C1=O | 3.25% (inactive)
C[C@H](CO)N1C[C@H](C)[C@H](CN(C)C(=O)Nc2ccccc2C(F)(F)F)OCc2cn(nn2)CCCC1=O | 3.25% (inactive)
N#C[C@@H]1[C@H](c2ccc(C#Cc3cccc(F)c3)cc2)[C@@H](CO)N1C(=O)C1CCCC1 | 82.4% (active)
